The text below walks through data of article PMC5540273 (PLoS ONE, 2017).
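Note: KINOMEscan kinase panel screen.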

The assay relates to SIK. The following applies: concentration: 1 μM, replicates: in singlicate; n = 1.
For `Cc1cccc(Nc2nc(N[C@H]3CCNC3)ncc2C(N)=O)c1.Cl` [GSK2197149], the “%Inh” value came to 35%. For `O=C(Nc1ccccc1F)NC1CCN(c2ccnc(Nc3ccc(F)cc3)n2)CC1` [GSK1379800] the value was 3%; for `CN(C)S(=O)(=O)c1cc(-c2ccc3nccc(-c4cccc(S(N)(=O)=O)c4)c3c2)cnc1N` [GSK1669921], 0%. For the compound `COc1ccc(CNC(=O)NC2CCN(c3ccnc(Nc4ccc(F)cc4)n3)CC2)cc1` [GSK1379788], the “%Inh” value came to 0%.

Consider `Cl.Cl.NCC(C(=O)Nc1cc(Br)c(-c2ccnc3[nH]ccc23)s1)c1ccccc1` (stereo not drawn) [GSK1269851], for which the “%Inh” value turned out to be 0%. The same measure for `COC(=O)Nc1nc2ccc(Oc3ccc(NC(=O)Nc4cc(C(F)(F)F)ccc4F)cc3)cc2n1C.Cl` [GW692089]: 1%. For the compound `Nc1ncc(-c2cccnc2)c2scc(-c3ccc4c(c3)CCN4C(=O)Cc3ccccc3)c12` [GSK683281], the “%Inh” value was 19%. On to `Cc1ccc(C(=O)Nc2ccc(Nc3ccnc4cc(-c5nccs5)ccc34)cc2O)cc1.Cl` [GW494702], for which the “%Inh” value stood at 4%. The same measure for `Cn1cc(-c2[nH]c3cc(NC(=O)[C@H](N)C4CCCCC4)cc4c3c2C=NNC4=O)cn1`: 90.8%; for `CCc1ccc(-c2ccc3c(c2)-c2c(cnn2C)S(=O)(=O)N3C)cc1`: 6%.

`Nc1ncc(-c2ccc3nccc(-c4ccncc4)c3c2)cc1S(=O)(=O)N1CCOCC1` [GSK1627798]: the “%Inh” value came out at 0%. For `O=C(Nc1n[nH]c2nc(-c3ccc(O)cc3)ccc12)C1CC1` [SB-710363] the value was 0%.
